From PubChem BioAssay AID1159580 (chemical genetic matrix, 2015)
“And” between values parts separate entries of the source, which are not always exact repeats. Equal entries are not always repeated. In all, about 5,500 compounds went through this assay and about 2,000 (36%) were called active. Inconclusive results (about 18%) are left out. No stated cut-off is given here; in the data, active means normalized growth mostly below about 0.91 (no sharp cut-off); inconclusive means no clear call, values can overlap the other calls; inactive means mostly above about 0.92. This is one part of the list.

Test: chemical genetic growth profiling, strain panel (AID 1159580);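 further: tested at 20 µM; growth read once vehicle control cultures reached saturation at 30 °C; 1 = growth at the plate median or of vehicle wells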
Settings: S. cerevisiae deletion strains, growth OD

Measured: normalized growth

COC(=O)COc1cc(Cl)c(Cl)cc1Cl
0.853 (inactive) and 0.874 (active): locus YJL095W, strain BCK1, stronger effect = lower value
active: locus YDR137W, strain rgp1, stronger effect = lower value 0.839
inactive: locus YAL013W, strain DEP1, stronger effect = lower value 0.982 | locus YAL021C, strain ccr4, stronger effect = lower value 0.993 | locus YAL026C, strain drs2, stronger effect = lower value 0.996 | locus YAL030W, strain snc1, stronger effect = lower value 0.998 | locus YBL061C, strain skt5, stronger effect = lower value 0.989 | locus YBR009C, strain hhf1, stronger effect = lower value 0.989 | locus YBR021W, strain FUR4, stronger effect = lower value 0.98 | locus YBR023C, strain chs3, stronger effect = lower value 0.99 | locus YBR171W, strain sec66, stronger effect = lower value 1.01 | locus YBR229C, strain ROT2, stronger effect = lower value 0.981 | locus YBR231C, strain swc5, stronger effect = lower value 0.99 | locus YBR279W, strain paf1, stronger effect = lower value 1 | locus YCL011C, strain gbp2, stronger effect = lower value 0.99 | locus YCL016C, strain dcc1, stronger effect = lower value 1.01 | locus YCL029C, strain bik1, stronger effect = lower value 0.957 | locus YCL061C, strain MRC1, stronger effect = lower value 0.985 | locus YCL069W, strain vba3, stronger effect = lower value 0.986 | locus YCR088W, strain abp1, stronger effect = lower value 0.985 | locus YDL005C, strain med2, stronger effect = lower value 1.01 | locus YDL035C, strain GPR1, stronger effect = lower value 1.01 | locus YDL040C, strain nat1, stronger effect = lower value 0.996 | locus YDL074C, strain BRE1, stronger effect = lower value 0.943 | locus YDL101C, strain DUN1, stronger effect = lower value 0.977 | locus YDL134C, strain PPH21, stronger effect = lower value 0.978 | locus YDL185W, strain tfp1, stronger effect = lower value 0.992 | locus YDL192W, strain arf1, stronger effect = lower value 0.989 | locus YDR001C, strain nth1, stronger effect = lower value 0.988 | locus YDR069C, strain doa4, stronger effect = lower value 1.02 | locus YDR101C, strain arx1, stronger effect = lower value 0.954 | locus YDR150W, strain NUM1, stronger effect = lower value 0.976 | locus YDR159W, strain sac3, stronger effect = lower value 0.973 | locus YDR162C, strain NBP2, stronger effect = lower value 0.965 | locus YDR195W, strain ref2 1.02 | locus YDR297W, strain sur2, stronger effect = lower value 1.02 | locus YDR318W, strain mcm21, stronger effect = lower value 0.955 | locus YDR334W, strain swr1, stronger effect = lower value 1 | locus YDR335W, strain msn5, stronger effect = lower value 1.01 | locus YDR388W, stronger effect = lower value 0.974 | locus YDR392W, strain spt3, stronger effect = lower value 0.963 | locus YDR502C, strain sam2, stronger effect = lower value 0.969 | locus YEL003W, strain gim4, stronger effect = lower value 1.01 | locus YEL037C, strain rad23, stronger effect = lower value 0.997 | locus YEL061C, strain CIN8 (second series), stronger effect = lower value 0.993 | locus YEL061C, strain CIN8, stronger effect = lower value 0.98 | locus YER015W, strain faa2, stronger effect = lower value 0.998 | locus YER016W, strain bim1, stronger effect = lower value 0.999 | locus YER110C, stronger effect = lower value 0.954 | locus YER111C, strain swi4, stronger effect = lower value 0.997 | locus YER155C, strain BEM2 (second series), stronger effect = lower value 1.01 | locus YER155C, strain BEM2, stronger effect = lower value 0.983 | locus YER167W, strain BCK2, stronger effect = lower value 0.975 | locus YFR010W, strain ubp6, stronger effect = lower value 1.01 | locus YGL078C, strain dbp3, stronger effect = lower value 0.96 | locus YGL086W, strain mad1, stronger effect = lower value 0.976 | locus YGL167C, strain pmr1, stronger effect = lower value 0.997 | locus YGL173C, strain kem1, stronger effect = lower value 0.998 | locus YGL227W, strain vid30, stronger effect = lower value 0.979 | locus YGL240W, strain doc1, stronger effect = lower value 0.995 | locus YGL248W, strain PDE1, stronger effect = lower value 0.987 | locus YGL253W, strain hxk2, stronger effect = lower value 1.01 | locus YGR078C, strain PAC10, stronger effect = lower value 0.968 | locus YGR135W, strain pre9, stronger effect = lower value 0.971 | locus YGR229C, strain SMI1, stronger effect = lower value 0.942 | locus YGR252W, strain gcn5, stronger effect = lower value 1 | locus YHR013C, strain ard1, stronger effect = lower value 1.13 | locus YHR027C, strain rpn1, stronger effect = lower value 1.03 | locus YHR030C, strain SLT2, stronger effect = lower value 0.967 and 0.86 | locus YHR079C, strain IRE1 (second series), stronger effect = lower value 0.953 | locus YHR079C, strain IRE1, stronger effect = lower value 0.884 | locus YHR094C, strain hxt1, stronger effect = lower value 0.964 | locus YHR129C, strain ARP1, stronger effect = lower value 0.976 | locus YHR142W, strain chs7, stronger effect = lower value 0.988 | locus YHR200W, strain rpn10, stronger effect = lower value 0.982 | locus YIL066C, strain RNR3, stronger effect = lower value 0.948 | locus YIL073C, strain SPO22, stronger effect = lower value 1.04 | locus YIL125W, strain kgd1, stronger effect = lower value 0.957 | locus YIR030C, strain dcg1, stronger effect = lower value 0.953 | locus YJL092W, strain hpr5, stronger effect = lower value 0.989 | locus YJL095W, strain BCK1 (second series), stronger effect = lower value 0.991 | locus YJL115W, strain asf1, stronger effect = lower value 1.01 | locus YJL129C, strain trk1, stronger effect = lower value 0.971 | locus YJL134W, strain LCB3, stronger effect = lower value 0.974 | locus YJL154C, strain vps35, stronger effect = lower value 0.99 | locus YJL164C, strain tpk1, stronger effect = lower value 0.997 | locus YJL166W, strain qcr8, stronger effect = lower value 0.995 | locus YJL168C, strain set2, stronger effect = lower value 0.976 | locus YJL187C, strain SWE1 (second series), stronger effect = lower value 0.983 | locus YJL187C, strain SWE1, stronger effect = lower value 1 | locus YJR043C, strain POL32, stronger effect = lower value 0.942 | locus YJR066W, strain TOR1, stronger effect = lower value 0.842
